A structure can be active in one record and inactive in another. Activity calls are given as the source filed them. The calls were made as follows: active = hit-call score of the fitted dose curve at least 0.9, where 1 is the maximum; inactive = score below 0.9.
The compounds below were run on Plasminogen activator inhibitor-1 (PAI1), SERPINE1 (gene 5054) (assay: BSK_BE3C_PAI1: BioMAP Diversity Plus: BE3C Assay for Plasminogen activator inhibitor-1 (PAI1) Biomarker Activity (AID 2283037)). Conditions: primary human bronchial epithelial cells; actives raise or lower the signal.
Protocol: BSK_BE3C is a cell-based, multiplexed-readout assay that uses bronchial epithelial cell, a human lung primary cell, with measurements taken at 24 hours after chemical dosing in a 96-well plate.BSK_BE3C_PAI1 is an assay component measured in the BSK_BE3C assay. It measures PAI-1 antibody related to regulation of gene expression using ELISA technology.Data from the assay component BSK_BE3C_PAI1 was analyzed into 1 assay endpoint. This assay endpoint, BSK_BE3C_PAI1, was analyzed with bidirectional fitting relative to DMSO as the negative control and baseline of activity. Using a type of binding reporter, gain or loss-of-signal activity can be used to understand changes in the signaling as they relate to the gene SERPINE1. Furthermore, this assay endpoint can be referred to as a primary readout, because this assay has produced multiple assay endpoints where this one serves a signaling function. To generalize the intended target to other relatable targets, this assay endpoint is annotated to the cytokine intended target family, where the subfamily is plasmogen activator inhibitor.
The levels of cell surface (or secreted, indicated by the prefix "s") biomarker endpoints were measured by ELISA. Overt cytotoxicity to cells in confluent adherent cultures (all systems other than the BT system) was assessed by measuring total protein levels using sulforhodamine B (SRB) staining in parallel cultures at the time of biomarker measurements, indicated as SRB endpoints. For proliferation assays for adherent cell types, individual cell types are cultured at sub-confluence and relative cell numbers quantified by SRB staining at time points optimized for each system (48 h: 3C and CASM3C systems; 72 h: BT and HDF3CGF systems; 96 h: SAg system). SRB was performed by staining cells with 0.1% SRB after fixation with 10% TCA and reading wells at 560 nm.Viability and proliferation of PBMC (T cells) was quantified by Alamar Blue reduction for the SAg and BT systems. For PBMC viability (referred to as PBMC Cytotoxicity within the assay endpoint names), cells were plated (75,000/well in a 96-well plate) and then chemical samples added for 1 h before addition of activators, SEB and TSST-1 (20 ng/mL final concentration each). Cells were incubated for 90 h. Then, Alamar Blue (20 uL/well) (Invitrogen, Cat DAL1100) was added for 6 h, and the plates were read with a fluorescence microplate reader at 546/580 nm (excitation/emission). For PBMC proliferation, cells were plated and activated as above but incubated for only 16 h prior to addition of Alamar Blue. Plates were read after 6 h.

| Compound | outcome | AC50 |
| --- | --- | --- |
| O=C(O)c1ccc2c(c1)nc(C(=O)NC1CCN(C3CC3)CC1)n2Cc1cc(-c2ccc(Cl)s2)on1 | inactive | – |
| CCCc1ccccc1 | inactive | – |
| c1ccc(C(O[C@@H]2CCCN(CCc3ccc4c(c3)OCO4)C2)c2ccccc2)cc1 | inactive | – |
| Cc1cccc(O)c1C | inactive | – |
| C[C@@H](Oc1ccc(CNC(=O)c2cccnc2Oc2ccc3c(c2)OCO3)c(F)c1)C(=O)O | inactive | – |
| CC(C)CC(C)O (stereo not given) | inactive | – |
| O=C(O)c1cccc(C[C@@H]2COc3ccc(OCc4nc5cc(F)ccc5s4)cc3[C@@H]2O)c1 | inactive | – |
| O=C(NO)C1(NS(=O)(=O)c2ccc(Oc3ccc(F)cc3)cc2)CCOCC1 | inactive | – |
| NC(=O)NN=Cc1ccc([N+](=O)[O-])o1 | inactive | – |
| COCc1nnc(-c2ccc[n+]([O-])c2)n1-c1c(Cl)c(Cl)cc2[nH]c(=O)c(=O)[nH]c12 | inactive | – |
| OC(O)(C(F)C(O)(O)C(F)(F)F)C(F)(F)F | inactive | – |
| O=C(Cl)C(F)(F)C(F)(F)C(F)(F)C(=O)Cl | inactive | 12.2 µM (active) |
| NC(=O)N(O)[C@@H]1COc2cc(OCc3ccccc3)ccc21 | inactive | – |
| CCOc1ccc2[nH]cc(C(=O)NCc3ccccc3)c(=O)c2n1 | inactive | – |
| CCCCCCCC/C=C\CCCCCCCC(=O)OC[C@@H](O)[C@H]1OC[C@H](O)[C@H]1O | inactive | – |
| CCCCCOC(C)=O | inactive | – |
| OC(Cn1cncn1)(Cn1cncn1)c1ccc(F)cc1F | inactive | – |
| CCCCN1C(=O)[C@@H]([C@H](O)C2CCCCC2)NC(=O)C12CCN(Cc1ccc(Oc3ccc(C(=O)O)cc3)cc1)CC2 | inactive | – |
| O=S(=O)(O)CCC(F)(F)C(F)(F)C(F)(F)C(F)(F)C(F)(F)C(F)(F)F | inactive | – |
| NNC(=O)c1ccncc1 | inactive | – |

| Compound | outcome | AC50 |
| --- | --- | --- |
| c1ccc2c(c1)-c1cccc3c1c-2cc1ccccc13 | inactive | – |
| CCCCCCCC1CCC(=O)O1 (stereo not given) | inactive | – |
| CCCCCCOC(=O)CC(CC(=O)OCCCCCC)(OC(=O)CCC)C(=O)OCCCCCC | inactive | – |
| CCCCCCCCN(C)C | inactive | – |
| CC(C)c1nnc2ccc(-c3ocnc3-c3cc(F)ccc3F)cn12 | inactive | – |
| c1ccc2ncccc2c1 | inactive | – |
| CCCOc1ccc(S(=O)(=O)N2CCN(CC)CC2)cc1-c1nc2c(CC)n(Cc3ccccn3)nc2c(=O)[nH]1 | inactive | – |
| FC(F)C(F)(F)COCC1CO1 (stereo not given) | inactive | – |
| CCCCCCCCCC | inactive | – |
| OCc1c[nH]c2ccccc12 | – | 0.0716 µM (active) |
| NCC(F)(F)C(F)(F)C(F)(F)C(F)(F)F | inactive | – |
| Nc1ccn([C@@H]2O[C@H](CO)[C@@H](O)[C@@H]2O)c(=O)n1 | inactive | – |
| CCn1nc(C)c2c1C(=O)NCC(c1ccc(O)cc1)=N2 | inactive | – |
| CCN(CC)C(=S)SSC(=S)N(CC)CC | – | 27.9 µM (active) |
| OCCC(F)(F)C(F)(F)C(F)(F)C(F)(F)F | inactive | – |
| FC(F)=C(F)C(F)(F)C(F)(F)C(F)(F)C(F)(F)C(F)(F)C(F)(F)F | inactive | – |
| Cc1nccn1-c1ccc(Sc2cccc(C3(C(N)=O)CCOCC3)c2)cc1 | inactive | – |
| OCCOCCOCCO | inactive | – |
| C=CN1CCCC1=O | inactive | – |

— PubChem BioAssay (EPA / NIEHS)
